# Source: PubChem BioAssay (NCATS)
# A number with no mark means an inactive call. The source made the active and inactive calls. No rule for the calls is given here.
# System: HIV-1 nucleocapsid protein NCp7 (binding to TG oligonucleotide)
# Experiment: HIV Nucleocapsid (AID 346);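 also: potency is for inhibitors that block NC binding and lower polarization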
# Conditions: HIV-1 NC / fluorescein-TGTGTGTG probe, fluorescence polarization
# Method in brief: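 Fluorescence polarization binding of 100 nM HIV-1 NC to 10 nM fluorescein-labelled TG4xF oligonucleotide. Buffer was Hepes pH 7.5 with 250mM NaCl, 1uM ZnCl2, TCEP and 2-mercaptoethanol. Compounds were incubated 1 hr at room temperature before the read.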
# Potency is read from the fitted curve at half-maximal effect.
row,SMILES,Potency
1,CN1CC[C@@]2(CCCN(C(=O)c3cccc(F)c3)C2)C1,> 20 µM
2,Cc1noc(C)c1C(=O)N1CCC2(CCCN(C(=O)NC(C)C)C2)CC1,> 20 µM
3,COc1ccc(C(=O)N2CCC3(CCCN(c4ncccn4)C3)CC2)cc1,> 20 µM
4,COc1ccc(-c2nc3cnc(OC)nc3n(CCc3ccccc3)c2=O)cc1,> 20 µM
5,CN1CCN(c2nc(-c3ccc4c(c3)OCO4)nc3ccccc23)CC1,> 20 µM
6,COc1ccc(CNc2cc(-c3cccc(NS(C)(=O)=O)c3)ncn2)c(OC)c1,> 20 µM
7,FC(F)(F)c1ccccc1-c1cncnc1NCc1cccs1,> 20 µM
8,O=C(c1cnccn1)N1CCC2(CC1)CN(Cc1nccs1)C2,> 20 µM
9,COc1ccc(Oc2ncc3nc(-c4ccccc4)c(=O)n(C4CC4)c3n2)cc1,> 20 µM
10,N#Cc1ccc(CN2CCC3(CC2)CCN(C(=O)c2ccco2)CC3)cc1,> 20 µM
11,Cc1ccccc1-c1cc(NCc2cccnc2)ncn1,> 20 µM
12,COc1cccc(Cn2c(=O)c(C)nc3cnc(Oc4ccccc4)nc32)c1,> 20 µM
13,COCCNc1ncnc2ccc(-c3ccoc3)cc12,> 20 µM
14,COCC(=O)N1CCC2(CCCN(C(c3ccccc3)c3ccccc3)C2)CC1,> 20 µM
15,O=c1c(-c2ccc(Cl)cc2)nc2cnc(N3CCOCC3)nc2n1C[C@H]1CCCO1,> 20 µM
16,Cc1cnc(CNc2cc(-c3ccccc3C)ncn2)cn1,> 20 µM
17,COc1ccc(CNc2cc(-c3ccccc3C)ncn2)c(OC)c1,> 20 µM
18,CN1CCN(c2ncc3nc(-c4cn(C)c5ccccc45)c(=O)n(Cc4cccs4)c3n2)CC1,> 20 µM
19,COc1cccc(Cn2c(=O)c(-c3cn(C)c4ccccc34)nc3cncnc32)c1,> 20 µM
20,COc1ccc(NC(=O)N2CC3(CCN(C(=O)c4ccco4)CC3)C2)cc1,> 20 µM

row,SMILES,Potency
1,O=C(Nc1ccccc1)N1CC2(CCN(C(=O)c3ccncc3)CC2)C1,> 20 µM
2,COc1cccc(Cn2c(=O)c(C)nc3cnc(N4CCNCC4)nc32)c1,> 4 µM
3,COc1ccc(Oc2ncc3nc(-c4cc(F)cc(F)c4)c(=O)n(C[C@H]4CCCO4)c3n2)cc1,> 20 µM
4,CCNc1ncc2nc(-c3ccc(Cl)cc3)c(=O)n(-c3ccccc3)c2n1,7.07 µM (active)
5,O=C(c1cccc(F)c1)N1CCC[C@@]2(CCN(c3cccc(-c4ccccc4)c3)C2)C1,> 20 µM
6,COCCn1c(=O)c(CCc2ccccc2)nc2cnc(Nc3ccccc3)nc21,> 20 µM
7,Cn1cc(-c2nc3cncnc3n(Cc3ccccc3Cl)c2=O)c2ccccc21,> 20 µM
8,CN(C)c1ncc2nc(-c3cccs3)c(=O)n(C)c2n1,> 4 µM
9,COc1cccc(-c2cncnc2NCc2ccc(OC)cc2OC)c1,> 20 µM
10,N#Cc1cccc(-c2nc3cnc(N4CCNCC4)nc3n(C3CC3)c2=O)c1,> 20 µM
11,CS(=O)(=O)Nc1cccc(-c2cncnc2NCc2ccccc2)c1,> 20 µM
12,O=C(c1ccco1)N1CCC2(CCCN(c3ccccc3)C2)CC1,> 20 µM
13,O=C(Nc1cccc(F)c1)N1CC[C@@]2(CCCN(C(=O)c3cccc(F)c3)C2)C1,> 20 µM
14,COc1ccccc1CNc1ccnc(-c2cccc(NS(C)(=O)=O)c2)n1,> 20 µM
15,CN(C)C(=O)c1ccc(-c2ccc3ncnc(NCc4cccnc4)c3c2)cc1,> 20 µM
16,CN1CCN(c2ncc3nc(-c4cccc(C#N)c4)c(=O)n(C[C@H]4CCCO4)c3n2)CC1,> 20 µM
17,COc1ccc(-c2nc3cnc(N(C)C)nc3n(C[C@H]3CCCO3)c2=O)cc1,> 20 µM
18,CCNc1ncc2nc(-c3cccs3)c(=O)n(Cc3cccc(OC)c3)c2n1,> 4 µM
19,Cn1cccc1C(=O)N1CCC[C@@]2(CCN(Cc3ccccc3)C2)C1,> 20 µM
20,O=C(Nc1cccc(F)c1)N1CC2(CCN(C(=O)c3cc(C(F)(F)F)cc(C(F)(F)F)c3)CC2)C1,> 4 µM
